# Measured values published in PMC6340896.
# Columns and labels:
# Test in all cases: cross-link between two proteins; affinity purification or IP with mass spectrometry; cross-linking mass spectrometry
# [1] = molecular target: Ribosomal RNA-processing protein 15 (UniProt Q06511)
# [2] = molecular target: Ribosome biogenesis protein BRX1 (UniProt Q08235)
# [3] = molecular target: Ribosome biogenesis protein NSA1 (UniProt P53136)
# [4] = molecular target: Ribosome biogenesis protein SSF1 (UniProt P38789)
# [5] = molecular target: Ribosome production factor 1 (UniProt P38805)
# Chain of Ribosome production factor 1, P38805 (P38805 whole entry): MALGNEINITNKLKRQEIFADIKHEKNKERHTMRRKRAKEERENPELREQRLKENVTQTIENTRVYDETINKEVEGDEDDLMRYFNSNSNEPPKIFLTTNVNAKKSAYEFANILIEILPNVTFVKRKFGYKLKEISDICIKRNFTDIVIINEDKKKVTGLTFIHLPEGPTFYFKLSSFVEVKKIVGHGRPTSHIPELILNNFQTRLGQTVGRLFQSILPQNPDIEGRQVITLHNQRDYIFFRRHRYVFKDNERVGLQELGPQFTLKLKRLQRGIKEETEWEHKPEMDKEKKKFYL
# Chain of UniProt Q06511 (Q06511 whole entry): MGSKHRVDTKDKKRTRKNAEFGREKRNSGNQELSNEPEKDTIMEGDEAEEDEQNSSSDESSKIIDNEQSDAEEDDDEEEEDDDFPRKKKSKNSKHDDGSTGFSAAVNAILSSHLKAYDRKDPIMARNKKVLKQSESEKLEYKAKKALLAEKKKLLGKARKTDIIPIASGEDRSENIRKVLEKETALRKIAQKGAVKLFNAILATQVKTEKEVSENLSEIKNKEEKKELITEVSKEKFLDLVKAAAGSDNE
# Chain of UniProt P53136 (P53136 whole entry): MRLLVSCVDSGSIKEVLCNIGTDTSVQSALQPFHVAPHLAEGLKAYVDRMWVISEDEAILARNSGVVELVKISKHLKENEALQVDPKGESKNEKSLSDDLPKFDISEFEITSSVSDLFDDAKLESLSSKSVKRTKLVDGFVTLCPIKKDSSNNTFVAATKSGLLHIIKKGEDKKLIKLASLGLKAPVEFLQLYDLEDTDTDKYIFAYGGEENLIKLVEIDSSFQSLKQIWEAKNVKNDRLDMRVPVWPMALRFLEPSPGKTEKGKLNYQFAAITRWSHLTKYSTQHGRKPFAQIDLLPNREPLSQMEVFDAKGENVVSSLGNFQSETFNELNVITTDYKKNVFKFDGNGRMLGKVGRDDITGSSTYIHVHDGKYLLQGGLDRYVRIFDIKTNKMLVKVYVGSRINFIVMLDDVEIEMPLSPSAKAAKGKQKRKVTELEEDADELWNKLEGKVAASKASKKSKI
# Chain of Ribosome biogenesis protein SSF1, P38789 (P38789 whole entry): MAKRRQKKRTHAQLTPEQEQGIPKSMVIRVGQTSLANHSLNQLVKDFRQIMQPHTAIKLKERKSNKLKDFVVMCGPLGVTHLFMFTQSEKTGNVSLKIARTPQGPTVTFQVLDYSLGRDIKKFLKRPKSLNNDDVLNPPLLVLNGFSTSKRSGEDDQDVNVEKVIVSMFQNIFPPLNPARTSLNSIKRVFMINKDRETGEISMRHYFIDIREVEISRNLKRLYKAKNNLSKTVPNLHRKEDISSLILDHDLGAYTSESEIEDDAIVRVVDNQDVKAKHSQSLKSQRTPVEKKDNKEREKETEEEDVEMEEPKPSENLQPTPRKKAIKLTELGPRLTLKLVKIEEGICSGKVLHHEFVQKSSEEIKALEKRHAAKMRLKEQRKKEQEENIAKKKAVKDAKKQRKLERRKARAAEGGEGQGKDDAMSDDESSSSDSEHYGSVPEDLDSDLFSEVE
# Chain of UniProt Q08235 (Q08235 whole entry): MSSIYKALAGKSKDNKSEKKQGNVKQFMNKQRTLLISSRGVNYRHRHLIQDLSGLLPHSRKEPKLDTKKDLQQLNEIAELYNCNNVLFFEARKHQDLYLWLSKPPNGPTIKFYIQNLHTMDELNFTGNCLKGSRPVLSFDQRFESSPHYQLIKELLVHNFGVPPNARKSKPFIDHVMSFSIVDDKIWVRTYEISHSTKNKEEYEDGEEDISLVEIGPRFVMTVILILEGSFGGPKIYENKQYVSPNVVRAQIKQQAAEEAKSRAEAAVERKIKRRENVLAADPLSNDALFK
substance,measurement,setting,value
"Ribosome biogenesis protein SSF1, P38789",listed as a hit,[1],yes
same,listed as a hit,[2],yes
"Ribosome production factor 1, P38805",listed as a hit,[3],yes
"Large ribosomal subunit protein uL29A, P0CX84",listed as a hit,[4],yes
"Large ribosomal subunit protein uL22A, P05740",listed as a hit,[5],yes
